Measurements as given in the supplement of paper PMC11732987, “Enantioselective OTUD7B fragment discovery through chemoproteomics screening and high-throughput optimisation” (Communications Chemistry, 2025).

Experiments:
Assay in all cases: log2 ratio of Biotin-Ahx-Ub-VS probe labelling (fragment/DMSO); higher = less target engagement (more negative = stronger competition), active = hit call of the paper (q ≤ 0.05, log2 ratio ≤ -1)
Conditions in all cases: compound concentration: 200 uM; treatment time: 3 h
[1] = molecular target: T1, USP19 (UniProt O94966)
T1 sequence (whole entry): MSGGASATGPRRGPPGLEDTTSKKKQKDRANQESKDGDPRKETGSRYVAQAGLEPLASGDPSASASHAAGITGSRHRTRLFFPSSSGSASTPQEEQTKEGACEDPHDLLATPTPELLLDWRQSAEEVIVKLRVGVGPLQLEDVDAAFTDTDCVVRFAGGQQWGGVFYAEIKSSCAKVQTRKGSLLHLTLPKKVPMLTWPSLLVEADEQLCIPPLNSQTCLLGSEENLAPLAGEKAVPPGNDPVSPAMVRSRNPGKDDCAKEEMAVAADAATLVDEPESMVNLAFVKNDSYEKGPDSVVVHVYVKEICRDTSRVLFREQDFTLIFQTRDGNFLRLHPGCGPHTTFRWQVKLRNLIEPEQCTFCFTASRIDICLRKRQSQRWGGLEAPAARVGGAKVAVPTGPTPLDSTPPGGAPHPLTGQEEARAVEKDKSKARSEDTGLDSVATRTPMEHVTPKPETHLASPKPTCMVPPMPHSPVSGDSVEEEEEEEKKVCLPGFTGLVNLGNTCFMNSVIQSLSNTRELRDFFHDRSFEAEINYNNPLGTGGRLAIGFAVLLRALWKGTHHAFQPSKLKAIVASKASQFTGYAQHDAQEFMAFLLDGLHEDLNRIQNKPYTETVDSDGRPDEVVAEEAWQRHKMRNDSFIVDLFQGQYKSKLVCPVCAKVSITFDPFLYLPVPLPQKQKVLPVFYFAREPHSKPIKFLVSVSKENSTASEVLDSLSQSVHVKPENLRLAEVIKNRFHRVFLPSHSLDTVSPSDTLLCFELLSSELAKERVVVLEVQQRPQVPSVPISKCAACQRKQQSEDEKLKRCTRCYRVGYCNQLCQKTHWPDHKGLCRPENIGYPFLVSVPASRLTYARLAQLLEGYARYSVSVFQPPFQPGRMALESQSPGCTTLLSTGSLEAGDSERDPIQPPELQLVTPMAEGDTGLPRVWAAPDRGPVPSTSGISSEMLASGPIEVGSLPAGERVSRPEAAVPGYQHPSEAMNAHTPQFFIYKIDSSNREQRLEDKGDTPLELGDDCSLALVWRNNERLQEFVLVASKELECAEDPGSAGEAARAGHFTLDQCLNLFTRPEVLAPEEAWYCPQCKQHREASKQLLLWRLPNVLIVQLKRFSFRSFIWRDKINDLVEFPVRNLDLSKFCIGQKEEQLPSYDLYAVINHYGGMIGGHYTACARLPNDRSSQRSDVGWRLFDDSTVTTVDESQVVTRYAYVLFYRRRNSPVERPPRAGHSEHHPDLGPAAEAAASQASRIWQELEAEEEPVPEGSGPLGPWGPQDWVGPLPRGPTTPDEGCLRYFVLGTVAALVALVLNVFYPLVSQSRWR
Method in brief: (§1)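 Each value is an average log2 ratio of fragment to vehicle, tested by unpaired t-test. The underlying Spectronaut label-free quantities were global-median-normalised, and only proteins with ≥2 unique peptides were included. Triplicate HEK293T lysate samples (495 µg) were exposed to fragment at 200 µM or vehicle for 3 h, then to Biotin-Ahx-Ub-VS at 0.5 µM final for 1 h, before NeutrAvidin enrichment of labelled DUBs, LysC and trypsin digestion, and diaPASEF LC-MS/MS.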

[2] = molecular target: USP24 (UniProt Q9UPU5)
Chain of USP24 (Q9UPU5 whole entry): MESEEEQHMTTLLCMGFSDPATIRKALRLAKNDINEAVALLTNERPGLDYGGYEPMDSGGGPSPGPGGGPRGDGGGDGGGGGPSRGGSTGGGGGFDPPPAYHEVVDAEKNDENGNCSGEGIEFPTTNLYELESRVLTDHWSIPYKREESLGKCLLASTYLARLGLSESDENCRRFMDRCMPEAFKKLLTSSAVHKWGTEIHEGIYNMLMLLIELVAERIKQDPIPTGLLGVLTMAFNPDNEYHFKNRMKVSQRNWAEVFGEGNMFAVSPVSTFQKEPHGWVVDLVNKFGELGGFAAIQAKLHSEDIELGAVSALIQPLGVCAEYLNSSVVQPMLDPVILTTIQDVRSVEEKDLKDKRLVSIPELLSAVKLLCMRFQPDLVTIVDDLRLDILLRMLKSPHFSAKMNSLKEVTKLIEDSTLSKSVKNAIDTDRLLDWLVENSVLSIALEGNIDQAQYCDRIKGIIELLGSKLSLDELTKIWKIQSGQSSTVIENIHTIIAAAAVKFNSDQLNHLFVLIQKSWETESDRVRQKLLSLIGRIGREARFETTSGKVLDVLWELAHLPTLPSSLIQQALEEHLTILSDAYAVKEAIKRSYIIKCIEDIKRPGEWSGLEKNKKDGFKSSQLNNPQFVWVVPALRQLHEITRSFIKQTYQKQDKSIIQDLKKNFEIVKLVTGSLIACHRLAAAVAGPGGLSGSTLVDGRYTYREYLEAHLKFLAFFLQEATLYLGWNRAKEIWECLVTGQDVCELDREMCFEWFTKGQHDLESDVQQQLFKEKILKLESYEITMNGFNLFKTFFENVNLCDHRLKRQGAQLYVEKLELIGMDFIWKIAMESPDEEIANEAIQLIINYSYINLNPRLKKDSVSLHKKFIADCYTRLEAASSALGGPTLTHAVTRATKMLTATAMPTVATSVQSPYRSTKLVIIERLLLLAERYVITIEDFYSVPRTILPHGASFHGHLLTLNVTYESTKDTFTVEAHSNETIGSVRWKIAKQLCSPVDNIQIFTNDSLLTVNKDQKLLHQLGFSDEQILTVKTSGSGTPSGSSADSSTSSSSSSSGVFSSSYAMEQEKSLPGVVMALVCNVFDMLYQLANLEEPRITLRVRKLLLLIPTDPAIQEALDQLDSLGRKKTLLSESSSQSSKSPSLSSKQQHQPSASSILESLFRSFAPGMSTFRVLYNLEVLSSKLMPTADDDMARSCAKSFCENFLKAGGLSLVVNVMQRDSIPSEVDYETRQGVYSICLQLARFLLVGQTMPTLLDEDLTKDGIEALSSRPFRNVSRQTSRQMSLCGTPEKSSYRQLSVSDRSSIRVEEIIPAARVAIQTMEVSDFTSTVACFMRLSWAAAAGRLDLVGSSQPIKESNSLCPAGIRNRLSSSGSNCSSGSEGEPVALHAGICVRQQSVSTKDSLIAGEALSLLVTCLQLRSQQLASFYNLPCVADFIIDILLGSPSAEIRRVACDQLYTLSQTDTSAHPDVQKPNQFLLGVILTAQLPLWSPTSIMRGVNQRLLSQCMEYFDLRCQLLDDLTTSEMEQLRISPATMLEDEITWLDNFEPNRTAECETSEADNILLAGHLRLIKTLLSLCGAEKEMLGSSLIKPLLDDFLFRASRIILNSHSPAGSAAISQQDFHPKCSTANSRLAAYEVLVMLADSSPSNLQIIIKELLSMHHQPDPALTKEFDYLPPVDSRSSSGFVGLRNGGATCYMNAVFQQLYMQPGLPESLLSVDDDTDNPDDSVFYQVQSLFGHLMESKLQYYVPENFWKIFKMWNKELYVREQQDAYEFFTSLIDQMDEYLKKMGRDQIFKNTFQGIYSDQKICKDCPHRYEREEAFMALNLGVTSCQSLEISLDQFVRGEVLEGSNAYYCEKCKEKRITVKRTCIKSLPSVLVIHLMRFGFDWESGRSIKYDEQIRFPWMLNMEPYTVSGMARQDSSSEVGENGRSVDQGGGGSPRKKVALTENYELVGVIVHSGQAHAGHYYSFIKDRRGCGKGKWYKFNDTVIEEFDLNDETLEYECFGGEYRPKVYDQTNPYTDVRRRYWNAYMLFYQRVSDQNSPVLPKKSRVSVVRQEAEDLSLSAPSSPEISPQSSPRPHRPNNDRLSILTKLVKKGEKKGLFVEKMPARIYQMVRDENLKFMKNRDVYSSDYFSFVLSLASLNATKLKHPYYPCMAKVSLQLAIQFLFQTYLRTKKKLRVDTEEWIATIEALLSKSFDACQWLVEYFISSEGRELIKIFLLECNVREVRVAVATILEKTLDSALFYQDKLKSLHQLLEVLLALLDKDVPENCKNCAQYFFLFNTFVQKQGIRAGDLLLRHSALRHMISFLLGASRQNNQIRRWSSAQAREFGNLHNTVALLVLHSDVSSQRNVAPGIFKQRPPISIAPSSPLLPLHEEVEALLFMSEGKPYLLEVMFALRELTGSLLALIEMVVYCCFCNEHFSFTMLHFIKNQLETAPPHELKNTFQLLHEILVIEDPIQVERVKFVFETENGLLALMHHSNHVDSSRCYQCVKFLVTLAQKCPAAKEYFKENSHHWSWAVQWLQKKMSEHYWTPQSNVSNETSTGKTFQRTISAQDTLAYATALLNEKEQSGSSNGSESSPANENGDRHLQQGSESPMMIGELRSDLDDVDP
Method in brief: as §1

[3] = molecular target: T2, USP25 (UniProt Q9UHP3)
T2 sequence (whole entry): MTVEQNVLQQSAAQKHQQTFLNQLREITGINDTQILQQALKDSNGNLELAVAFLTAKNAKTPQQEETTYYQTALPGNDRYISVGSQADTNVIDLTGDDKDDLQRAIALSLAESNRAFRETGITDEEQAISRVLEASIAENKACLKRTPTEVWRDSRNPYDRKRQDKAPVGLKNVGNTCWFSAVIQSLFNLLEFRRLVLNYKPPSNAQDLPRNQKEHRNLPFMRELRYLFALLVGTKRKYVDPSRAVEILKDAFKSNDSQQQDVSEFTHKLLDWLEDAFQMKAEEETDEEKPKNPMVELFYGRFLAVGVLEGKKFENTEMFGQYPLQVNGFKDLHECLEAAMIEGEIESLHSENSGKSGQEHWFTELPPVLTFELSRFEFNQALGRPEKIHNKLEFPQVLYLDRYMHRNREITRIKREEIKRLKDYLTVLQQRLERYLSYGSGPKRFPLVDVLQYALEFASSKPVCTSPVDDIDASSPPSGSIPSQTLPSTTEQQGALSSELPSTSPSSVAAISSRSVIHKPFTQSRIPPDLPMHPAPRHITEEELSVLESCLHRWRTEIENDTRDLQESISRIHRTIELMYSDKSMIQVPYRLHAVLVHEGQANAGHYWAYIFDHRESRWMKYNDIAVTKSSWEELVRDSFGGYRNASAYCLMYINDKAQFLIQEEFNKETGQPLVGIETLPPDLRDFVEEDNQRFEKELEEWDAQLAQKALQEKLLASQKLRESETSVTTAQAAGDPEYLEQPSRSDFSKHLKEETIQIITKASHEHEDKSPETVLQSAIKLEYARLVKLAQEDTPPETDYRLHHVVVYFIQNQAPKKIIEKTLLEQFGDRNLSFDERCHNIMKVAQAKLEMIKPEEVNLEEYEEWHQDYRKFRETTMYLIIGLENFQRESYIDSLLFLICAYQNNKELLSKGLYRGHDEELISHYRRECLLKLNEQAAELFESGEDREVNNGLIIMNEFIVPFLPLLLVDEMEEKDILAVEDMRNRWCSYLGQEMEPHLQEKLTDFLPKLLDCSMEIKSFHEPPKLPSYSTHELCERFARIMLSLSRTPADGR
Method in brief: as §1

[4] = molecular target: T3, USP28 (UniProt Q96RU2)
T3 sequence (whole entry): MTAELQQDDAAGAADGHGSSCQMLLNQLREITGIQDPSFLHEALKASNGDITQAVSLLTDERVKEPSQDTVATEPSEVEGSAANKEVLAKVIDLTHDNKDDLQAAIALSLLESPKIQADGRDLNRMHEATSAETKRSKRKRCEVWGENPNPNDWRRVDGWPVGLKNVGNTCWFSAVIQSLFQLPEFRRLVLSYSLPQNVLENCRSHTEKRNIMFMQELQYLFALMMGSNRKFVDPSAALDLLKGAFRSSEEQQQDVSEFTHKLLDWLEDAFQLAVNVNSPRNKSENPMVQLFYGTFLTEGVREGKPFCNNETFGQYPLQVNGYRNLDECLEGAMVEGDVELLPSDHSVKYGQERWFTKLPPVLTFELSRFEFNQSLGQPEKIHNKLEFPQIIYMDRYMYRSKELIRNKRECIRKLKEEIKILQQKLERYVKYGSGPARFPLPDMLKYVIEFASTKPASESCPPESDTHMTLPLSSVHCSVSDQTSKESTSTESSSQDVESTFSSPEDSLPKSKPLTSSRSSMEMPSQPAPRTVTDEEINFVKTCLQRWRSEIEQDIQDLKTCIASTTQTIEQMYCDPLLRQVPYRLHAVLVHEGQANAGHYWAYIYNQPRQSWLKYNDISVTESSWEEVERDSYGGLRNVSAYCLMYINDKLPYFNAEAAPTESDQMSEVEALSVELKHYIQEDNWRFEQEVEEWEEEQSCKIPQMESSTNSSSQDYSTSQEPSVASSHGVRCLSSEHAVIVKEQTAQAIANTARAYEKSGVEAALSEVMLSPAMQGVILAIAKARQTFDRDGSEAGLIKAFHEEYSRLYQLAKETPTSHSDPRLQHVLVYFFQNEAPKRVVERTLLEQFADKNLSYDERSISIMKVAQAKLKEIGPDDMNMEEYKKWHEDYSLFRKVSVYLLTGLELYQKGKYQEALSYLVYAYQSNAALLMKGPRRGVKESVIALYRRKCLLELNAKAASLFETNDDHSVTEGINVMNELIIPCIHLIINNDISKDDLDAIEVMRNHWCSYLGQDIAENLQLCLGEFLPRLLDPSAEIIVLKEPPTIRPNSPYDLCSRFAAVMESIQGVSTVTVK
Method in brief: as §1

Measured: log2 ratio of Biotin-Ahx-Ub-VS probe labelling

CCN(C(=O)CCl)C1CCCCC1
inactive: [1] 0.1 | [2] -0.333 | [3] 0.0335 | [4] -0.0965
